Screening results (PubChem BioAssay)
Hits are enriched below; roughly 7.8% of the tested compounds scored in any of these assays.
Marburg entry inh: inhibitors of Marburg virus binding or cell entry; Marburg virus pseudotyped entry inhibition, cell reporter; Potency, µM (titrated, usually from 37.8 µM), for the others: top-dose activity change, negative = inhibition, actives largely listed as inhibitors; 1.8% of 300,000 active; AID 540276; calls by dose curve; tested in HEK293 cells; also: potency is read from the fitted curve at half-maximal effect
VACV Venus inh: inhibitors of vaccinia virus (Venus reporter); Vaccinia virus Venus reporter expression, fluorescence; Potency, µM (series often up to 36.5 µM), without a hit: at the top dose activity change, negative = inhibition, hits mostly inhibitors; 0.46% of 330,000 active; AID 720580; calls by dose curve; tested in A549 cells; also: potency is read from the fitted curve at half-maximal effect; nearly all actives have a fitted effect of over 30% in size
LASV entry inh: blocks Lassa virus binding to or entry into cells. Lassa virus pseudotype entry inhibition, cell reporter. AID 540256. 1.2% of 300,000 active. Potency, µM (titrated, usually from 37.9 µM), for the others: at the highest dose activity change, negative = inhibition, hits mostly inhibitors; calls by dose curve; tested in HEK293 cells; also: potency is read from the fitted curve at half-maximal effect; nearly all actives have a fitted effect of over 50% in size
HCMV inh: inhibitors of human cytomegalovirus; 4.5% of 410,000 active; HFF cells, HCMV-luciferase reporter, 72 h; stronger effect = lower value; activity change, negative = inhibition, % at 57.5 µM; AID 1259415; in the data active = activity change below about -60%; inconclusive = no clear call, values can overlap the other calls; inactive = above about -39%
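Human foreskin fibroblasts infected with luciferase-reporter HCMV at MOI 1 PFU/cell, compounds at two doses. Luciferase measured 72 h post infection; normalized to buffer-only basal and Salinomycin (10uM) controls.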
HCV inhibitor: blocks hepatitis C virus; Huh7.5.1 HCVcc-Cre infection, luciferase reporter, 44 h; 3.4% of 340,000 active; Potency, µM (doses to about 41.8 µM), for the others: at the highest dose activity change, negative = inhibition, most hits filed as inhibitors; active = well fitted inhibition curve with a large enough effect; inconclusive = small, poorly fitted or top-dose-only effect, or another doubt; inactive = no such curve, though single readings can be large or run the other way; also: potency is read from the fitted curve at half-maximal effect
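Whole-lifecycle infectious HCVcc-Cre system; cells 1,000/well, compound then virus (~0.5 moi) added 4 h after plating, 44 h culture. Luciferase read 15 sec following 15 min substrate incubation, room temp.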
Vaccinia mCherry: inhibitors of vaccinia virus infection (mCherry reporter signal) | Vaccinia virus mCherry reporter infection, fluorescence | AID 720579 | Potency, µM (top dose mostly 36.5 µM), for inactives: top-dose activity change, negative = inhibition, usual class: inhibitors | 0.63% of 310,000 active; calls by dose curve; tested in A549 cells; also: potency is read from the fitted curve at half-maximal effect; nearly all actives have a fitted effect of over 35% in size
* = called active by the depositor; i = inactive; ? = inconclusive; . = not tested or not shown; + = active, no number; ! = repeats disagree; [ ] = another dose, or the depositor's remark. % is scaled to controls: 0 for no effect and ±100 for the full control effect.

SMILES | Marburg entry inh | VACV Venus inh | LASV entry inh | HCMV inh | HCV inhibitor | Vaccinia mCherry
COc1ccccc1-c1csc(C(NC(C)=O)c2ccccc2)n1 (stereo not given) | . | -16.4% | . | -78.9* | . | i
COc1ccc(C(C(=O)NCc2ccccc2)N(C(=O)c2snc(C(N)=O)c2N)c2ccccc2OC)cc1OC (stereo not given) | -25.3%[46.1 µM] | -3.5% | -21.7% | -74.6* | 1.4% | -18.1%
CCCCCc1c(-c2ccccc2F)ncn1CCc1ccccc1OC | . | -2.5% | . | ? | . | -7.0%
O[C@@H]1CO[C@@H](C=Cc2ccccc2)[C@H]1OCc1cccc(Br)c1 | -5.3%[14.2 µM] | . | ? | . | . | .
Cc1cccc(N2CCN(C(=O)c3ccc(CS(=O)c4cccc(Cl)c4)o3)CC2)c1C (stereo not given) | . | -26.3% | ? | -86.9* | . | -27.2%
CCCc1ccc(Oc2cn[nH]c2-c2ccc(O)c(C)c2O)cc1 | ? | -29.8% | -24.2% | -61.3* | 12.6µM* | -11.2%
CC(=O)Nc1cccc(NC(=O)c2cc(-c3cccnc3)nc3ccc(Cl)cc23)c1 | ? | -6.1% | ? | 2.3 | ? | -10.0%
CCOC(=O)C1CCN(C(c2cccnc2)c2c(NC(=O)c3ccco3)sc(C)c2C)CC1 (stereo not given) | ? | ? | ? | -97.3* | 6.31µM* | ?
CCOC(=O)c1sc2nc(-c3ccco3)c3c(c2c1N)CC(C)(C)OC3 | 14.2% | 12.6µM* | -17.3% | -24.3 | ? | 10µM*
O=S(Cc1ccc(Br)cc1)Cc1nnc(SCc2c(F)cccc2Cl)n1-c1ccccc1 (stereo not given) | ? | -29.0% | ? | ? | ? | -11.9%
COc1ccc(COc2cc(-c3cccc(OC)c3)nc3ccc(N)cc23)cc1 | ? | ? | ? | -90.1* | ? | ?
CC(C)c1cccc(NC(=O)COC(=O)c2ccccc2OCc2cccc(Br)c2)c1 | . | -14.4% | . | . | . | -16.4%
Cc1cc(C)n(-c2nc(NC(C)(C)C)nc(NC(C)(C)C)n2)n1 | ? | 3.6% | 10.0% | ? | ? | .
CCCCc1c(-c2ccccc2OC)ncn1CCc1ccccc1OC | . | ? | . | -68.3* | . | ?
O=c1c2ccccc2nc(N/N=C/c2c(O)ccc3ccccc23)n1O | 0.794µM* | ? | 0.631µM* | -101.4* | 0.891µM* | .
O=C(COc1c(F)c(F)c(C(F)(F)F)c(F)c1F)Nc1ccc(N2CCOCC2)c(Cl)c1 | -3.0% | -17.7% | -20.8% | 9.4 | 0.4% | i
CC(=O)Nc1ccc(NC(=O)CSc2nc3ccccc3nc2N2CCCCC2)cc1 | 20.6%[46.1 µM] | -18.8% | 3.8% | -13.4 | -3.7% | -13.3%
CCc1cccc(NC(=O)C(Cc2ccccc2)n2cccc2)c1 (stereo not given) | ? | -1.6% | . | -19.5 | . | -4.5%
Oc1ccc2ccccc2c1/C=N/Nc1nnc(-c2ncc[nH]2)c2ccccc12 | 6.51µM* | . | ? | -102.3* | 3.16µM* | .
Cc1ccc(S(=O)(=O)NCCc2nnc3ccc(SCC(=O)Nc4ccc(OC(F)(F)F)cc4)nn23)cc1 | . | -15.9% | 6.4%[46.1 µM] | -10.3 | . | -8.4%
Cc1cc(OCc2cc(C(=O)NCCN3CCCCC3CO)no2)cc(C)c1Cl (stereo not given) | ? | ? | ? | -10.8 | 8.91µM* | -14.2%
Cc1ccc(C(C(=O)Nc2ccc3c(c2)OCO3)N(C)C(=O)Cc2c[nH]c3ccccc23)cc1 (stereo not given) | 10µM* | ? | ? | -29.8 | -13.5% | ?
Cc1ccc(C(C)C)c(OCCSc2nc(-c3cccs3)nc3cc(=O)[nH]n23)c1 | . | -7.9% | ? | -17.9 | . | -3.0%
C=CCn1c(O)c(C(CC)=Nc2ccc3c(c2)CCC3)c(=O)[nH]c1=O | 9.4% | -18.0% | 0.891µM* | 49.8 | 18.9% | -17.2%
O=C(CN(Cc1ccccc1F)C(=O)c1csnn1)NCc1ccc2c(c1)OCO2 | -8.1%[46.1 µM] | -13.4% | 2.82µM* | -15.7 | -3.2% | -11.9%
SMILES | Marburg entry inh | VACV Venus inh | LASV entry inh | HCMV inh | HCV inhibitor | Vaccinia mCherry
Fc1cc(Br)ccc1Nc1nc2ccccc2n2nnnc12 | . | -25.3% | . | -72.9* | 20.1% | 14.2%
CO[C@H]1[C@H](NC(=O)c2ccsc2)c2ccccc2C12CCN(Cc1cc(Cl)ccc1O)CC2 | . | -17.5% | . | . | . | -27.9%
COc1ccc(-c2cc(=O)oc3c(C)c(O)ccc23)cc1 | . | . | . | -72.3* | -5.6% | .
CCS(=O)(=O)N1CCc2cc(C(=O)Nc3cc(OC)c(Cl)cc3OC)ccc21 | -17.0%[46.1 µM] | 0.3% | 17.8%[46.1 µM] | -9.3 | . | -4.6%
Cc1cc(NC(=O)c2c(F)cccc2F)n(-c2nc3ccccc3[nH]2)n1 | ? | . | ? | -89.0* | 35.5µM* | .
CCOc1ccc(-n2c(=O)c3c(C)c(C)sc3n(CC(=O)N3CCC(C)CC3)c2=O)cc1 | -8.2%[46.1 µM] | -14.5% | 1.9%[46.1 µM] | -14.6 | . | -20.3%
CCc1nc(Nc2ccc3c(c2)OCO3)c2oc3ccccc3c2n1 | ? | -26.2% | -3.6% | -22.7 | ? | ?
Nc1nc(-c2ccc(Cl)cc2)c(N=Nc2ccc(S(=O)(=O)N3CCOCC3)cc2)s1 | ? | -4.6% | 3.7% | -27.7 | 11.2µM* | -14.0%
Cc1ccccc1C(=O)NC(C)c1nnc2n1CCN(Cc1ccccc1F)CC2 (stereo not given) | . | 0.0% | . | . | . | i
Cc1nnc(NC(=O)CSc2nc(C(C)C)nc3ccccc23)s1 | -23.4% | -15.5% | ? | ? | ? | -19.8%
COc1ccc(-c2nc(C#N)c(N3CCc4ccccc4C3)o2)cc1OC | ? | . | ? | -8.8 | 11.2µM* | .
Cc1n[nH]c(C)c1S(=O)(=O)N(CC(=O)Nc1ccc(C(F)(F)F)cc1)c1ccc(C(C)C)cc1 | ? | ? | -6.0%[46.1 µM] | -96.1* | . | ?
Cc1ccc(C(=O)c2cncc(Br)c2)cc1 | 6.8% | . | 9.2% | -71.1* | -8.3% | .
O=C(CCc1nc2ccccc2c(=O)[nH]1)N1CCN(c2ccccc2Cl)CC1 | . | . | . | 2.1 | 11.2µM* | .
O=C(Cc1csc(NC(=O)Nc2cccc(Cl)c2)n1)NC1CCCC1 | 12.6µM* | -28.4% | -13.9% | -27.8 | ? | -27.1%
C=CCN1C(=O)/C(=C/c2ccc(OC(C)=O)c(OCC)c2[N+](=O)[O-])SC1=S | ? | 76.6% | ? | -98.7* | ? | i
O=C(CN1CCC(C(=O)c2ccc(F)cc2)CC1)Nc1ccc(F)cc1 | ? | ? | ? | -22.6 | 10µM* | ?
Cc1oc(-c2cccc(Cl)c2)nc1CSc1nc2ncccc2[nH]1 | . | -5.8% | 27.8%[46.1 µM] | -19.4 | . | -4.8%
Cc1cc(C)cc(-n2c(SCC(=O)N3CCCCCC3)nc3c([nH]c4ccccc43)c2=O)c1 | . | -5.2% | -9.5%[46.1 µM] | -4.9 | . | -6.6%
Cc1cc(C)c2nc(N(Cc3cccnc3)C(=O)c3ccc(S(=O)(=O)N(C)C)cc3)sc2c1 | . | -17.4% | 19.7%[46.1 µM] | 0.0 | . | -20.9%
Cc1cc(C(C)(C)C)ccc1OCCOCCN1CCCC1 | 8.2µM* | -21.6% | ? | -29.4 | ? | -3.3%
CC(=O)c1sc2nc(-c3cccs3)cc(C(F)(F)F)c2c1N | 0.0% | 15.9% | 2.5% | 12.0 | ? | .
